In the supplement of paper PMC10338343:
± gives the standard deviation.

Test system: EfPiwi piRISC loaded with L1MC piRNA (26 nt)
Assay: pre-steady-state target cleavage rate (min^-1); auxiliary factor: 500 nM Ephydatia muelleri Gtsf1; guide: L1MC piRNA 5'p-UAACUAAAUACUAUGCAAGCUGUAGG; MIWI and MILI are mouse PIWI proteins and EfPiwi is from a freshwater sponge; tags in brackets are library labels; higher = faster piRNA-guided slicing of the target
How it was run: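 Active affinity-purified piRISC (1 nM) loaded with one synthetic guide was mixed with a transcribed, DNA-blocked target RNA library (0.1 nM), with or without 500 nM GTSF1 partner protein, in HEPES–potassium acetate buffer at 33 °C for 0–8 or 0–960 min. Uncleaved targets were sequenced, normalised to depth and to weakly complementary targets, and pooled across three trials, with k3 capped at 0.0001 min^-1. The pre-steady-state cleavage rate was determined with a burst-and-steady-state fit.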

Row | Sequence | pre-steady-state target cleavage rate
1 | UCCUGCUACAGCUUGCAUAGUAUAUAGUUA | 0.00448 ± 0.0019
2 | UCCUGGAUGUCGUUGGUUAGUAUUUAGUUA | < 0.0001
3 | UCCUGCUACAGCUUGCAUAGUUAUUAGUAA | 0.00306 ± 0.0017
4 | UCCUGGAUGAGCUUGGAUAGUAUUUAGAAA | 0.00463 ± 0.0034
5 | UCCUGGAUGUCGAACGUUACAAUUUAGUUA | < 0.0001
6 | UCCUGGAUGUCGAACGUAAGUAUUUCAGUUA | < 0.0001
7 | UCCUGCUACAGCUUGCAUAGUAUUAUGUAA | 0.00194 ± 0.0019
8 | UCCUGGAUCAGCAUGCAUAGUAUUUAGAUA | 0.0044 ± 0.0024
9 | UCCUCCUACACCUUGCAUAGUAUAUAGUUA | 0.00711 ± 0.0039
10 | UCCUGGUUCAGCAUGCAUAGUAUUUAGUUA | 0.0347 ± 0.0092
11 | UCCUGGUACAGCUUGCAUAGUUAUUAGUUA | 0.00325 ± 0.0025
12 | UCCUCCUACAGCUUGCAUAGUAUUUAGCUA | 0.00335 ± 0.0016
13 | UCCUCCUACAGCAUGCAUAGUAUUUACUUA | 0.00211 ± 0.0017
14 | UCCUGGAUGUCGAACGUAUGUUAUUUAGUUA | < 0.0001
15 | UCCUGGAUGUCGAACCAUGGUAUUUAGUUA | < 0.0001
16 | UCCUGGAUGUGCUUGCAUAGUAUUUAGUCUA | 0.00336 ± 0.0024
17 | UCCUGGAUGUCGAACCAUAGUCUUUAGUUA | < 0.0001
18 | UCCUGGAUGUGCUUGCAUUCAUAAAUCAAA [g13:g20:cont:t1A] | < 0.0001
19 | UCCUGGAUGUCGAACCAUAGCUAUUUAGUUA | < 0.0001
20 | UCCUGGUACAGCUUGCAUAGAAUUUAGAAA | 0.00253 ± 0.0021

Row | Sequence | pre-steady-state target cleavage rate
21 | UCCUCCCACAGCUUGCAUAGUAUUUAGUUA | 0.128 ± 0.029
22 | UCCUGCUUCAGCUUGCUUAGUAUUUAGUUA | 0.0238 ± 0.0068
23 | UCCUGGAUGUCGAAGGAUAGUAUUAAGUUA | < 0.0001
24 | UCCUCCUACUGCUUGCAUAGUAUUUUCAAA | 0.00274 ± 0.0026
25 | UCCUGGUACAGCUUCCAUAGUAUUUAGAAA | 0.00336 ± 0.0013
26 | UCCUCCUACAGCUUGCAUAGUAUUUUCUAA | 0.00565 ± 0.0036
27 | UCCUGGAAGUCCUUGCAUAGUAUUUAGUUA | 0.0092 ± 0.0031
28 | UCCUGGAUGUCGAACGUAUCUAUUAUAGUUA | < 0.0001
29 | UCCUGGAACAGCUUGCAUAGUAUUUACAAA | 0.00238 ± 0.0019
30 | UCCUGGAUGUCCUUGCAUAGUAUUUAGUUU [g2:g19:cont:t1U] | 0.00601 ± 0.0034
31 | UCCUGGUACAGCUUGCAAAGUAAUUAGUUA | 0.00305 ± 0.0021
32 | UCCUGGAUGUCGAACGUAAUUAUUUAGUUA | < 0.0001
33 | UCCUGGAACAGGAUGCAUAGUAUUUAGUUA | 0.00753 ± 0.0018
34 | UCCUGCUACAGCUUGCAUAGUAUUAAGAAA | 0.00481 ± 0.0021
35 | UCCUGGAUGUCGUAUGCAUAGUAUUUAGUUA | 0.00476 ± 0.0027
36 | UCCUGGAACAGCUUGCAUAGUAAUUUAGUUA | 0.00753 ± 0.0023
37 | UCCUGGUACAGCUUCCAUAGUAUUUAGUAA | 0.00378 ± 0.0022
38 | UCCUGGAUGUCGAACCAUAGUAUCUUAGUUA | < 0.0001
39 | UCCUGCUACAGCUUGCAUAGUAUUUAGCUUA | 0.00522 ± 0.0019
40 | UCCUGGAUGAGCUUGCAUAGUAUUUCAGUUA | 0.00264 ± 0.0023
